# Bioassay records as filed in PubChem BioAssay.
# Only some compounds are listed: those with a hit (about 2.8% of all), similar ones and a draw of the others.
# Shn3 3UTR inh – reduces Shn3 3'UTR luciferase signal in osteoblasts | Clone20 osteoblast Shn3 3'UTR firefly luciferase, 24 h | inhibition, % at 12.5 µM | 0.52% of 360,000 active;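 active = mean inhibition of at least 75% with every replicate also reaching 75%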
# PAX8 reporter – PAX8 transcriptional activity inhibition. RMG-I TPO-luciferase reporter, SteadyGlo, 24 h. AID 652154. 1.2% of 360,000 active. inhibition, % at 12.6 µM;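 active = mean replicate inhibition at least 60% with every replicate also reaching 60%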;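 also: luciferase light reporting Pax8 driven TPO promoter activity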
# TRPM1 prom inh – MITF TRPM1 promoter inhibition in SK-MEL-5 cells | SK-MEL-5 TRPM1 promoter luciferase, 24 h | inhibition, % at 12.5 µM | 0.83% of 330,000 active | AID 488899;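 active = mean inhibition across replicates of 60% or more, whatever share of single replicates reaches that level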
# HIF-2a inh – blocks HIF-2a reporter activity. 0.72% of 360,000 active. 786-0 RCC cells HIF-2a reporter, luciferase luminescence, overnight. inhibition, % at 18.8 µM. AID 624352;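 active = inhibition of the luminescence signal of 40% or more relative to plate controls, in a single-dose primary screen at 18.75 µM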
# Peg3 promoter – reduces Peg3 promoter-driven luciferase expression in HeLa. 1.7% of 360,000 active. inhibition, % at 20 µM. HeLa PEG-Prom luciferase reporter, luminescence, overnight;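 active = inhibition of at least 50% at 20 µM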
# LMP1 NFkB inh – reduces LMP1-driven NF-kappaB luciferase signal; LMP1-induced NF-kappaB luciferase reporter cells, luminescence; inhibition, % at 12.5 µM; 0.69% of 350,000 active; AID 504558; in the data active = inhibition above about 41%
# A number is an active result; - = inactive; ? = inconclusive; . = not tested or not shown.
SMILES,Shn3 3UTR inh,PAX8 reporter,TRPM1 prom inh,HIF-2a inh,Peg3 promoter,LMP1 NFkB inh
COc1cccc(-c2cc(N3CCN(C(=O)c4ccoc4)CC3)n3nc(-c4cccc(Cl)c4)cc3n2)c1,-,-,.,-,-,-
O=C(O)CCC(=O)Nc1cccc(-c2csc(-c3ccccc3)n2)c1,-,-,-,82.6,-,-
C[C@@H]1CN([C@H](C)CO)C(=O)c2cc(NC(=O)C3CCCCC3)ccc2O[C@H]1CN(C)S(=O)(=O)c1ccccc1,.,-,.,.,.,.
Cc1ccc(-c2nc(C)sc2CC(=O)OCC(=O)Nc2cccc([N+](=O)[O-])c2)cc1,-,108.7,-,-,-,-
Cc1nn(-c2ccccc2)c(Cl)c1C(=O)NCCCCNC(=O)c1c(C)nn(-c2ccccc2)c1Cl,-,.,-,-,-,61
COc1ccc(CC(N)c2csc(NC(=O)Nc3ccc(OC)cc3)n2)cc1 (stereo not given),-,-,.,-,-,.
O=C1N(c2ccccc2)C[C@@H]2C[C@@H](c3cccs3)N3CCC[C@@]123,-,75,-,-,73,-
COc1ccc(-c2nnc3n2N=C(C)CS3)cc1,-,-,-,-,-,-
Cc1ccc(NC(=O)c2cc3ccccc3oc2=N)cc1,-,-,-,-,-,50.0
Cc1cccnc1NC(=O)c1ccc([N+](=O)[O-])o1,-,-,-,-,-,-
CCCCCCCCSC1=CC(=O)C(OC)=C(OC)C1=O,95,-,.,-,93,-
C=CC(=O)N1C/C(=C/c2ccccc2)C(=O)/C(=C\c2ccccc2)C1,97.3,79.9,97.3,91.4,105.9,85.1
Cn1c(=S)oc2ccccc21,-,-,-,-,-,-
CC(=O)Nc1ccccc1C,-,.,-,-,-,-
Cn1nc([N+](=O)[O-])nc1S(C)(=O)=O,-,?,72,-,-,-
CCCC(C(=O)NC1CCCC1)N(Cc1ccc(F)cc1)C(=O)c1snc(C(N)=O)c1N (stereo not given),-,-,-,-,-,-
CSc1ncnc2c1ncn2CCCNC1CCN(Cc2ccccc2)CC1,-,-,.,-,-,-
O=C(N/N=C/c1ccc([N+](=O)[O-])o1)c1sc2ccccc2c1Cl,-,-,78,-,-,-
CN(C)CCOc1ccc(-c2c(-c3ccccc3)sc3ccccc23)cc1,-,80,61,-,100,-
O=C(COc1ccc(/C=N/NC(=O)c2cc3ccccc3o2)cc1Br)Nc1ccccc1,-,.,93,-,99,-
CC(C)c1ccc(OCc2cccc(C(=O)N/N=C/c3cccnc3)c2)cc1,-,-,-,-,-,63
O=C(Cc1ccccn1)N1CC(=O)N2[C@@H](CO)[C@H](c3ccc(C#CCC4CCCC4)cc3)[C@@H]2C1,.,-,.,.,.,.
CC(/C=C/c1ccccc1)=N/NC(=O)CCC(=O)Nc1ccccc1C,-,-,-,-,-,-
CO[C@@H]1CN(C)C(=O)c2cc(NC(C)=O)ccc2OC[C@H](C)N(C(=O)C2CCOCC2)C[C@@H]1C,.,-,.,.,.,.
COc1cc(CCNC2=CC(=O)c3ncccc3C2=O)ccc1O,-,?,113.4,-,-,-
SMILES,Shn3 3UTR inh,PAX8 reporter,TRPM1 prom inh,HIF-2a inh,Peg3 promoter,LMP1 NFkB inh
COc1cc(NC(=O)N2CCNC2=O)cc(C(=O)Nc2cccc(C(F)(F)F)c2)c1,-,63,-,-,-,-
C[C@@H]1CCCCO[C@@H](CN(C)C(=O)CCCN(C)C)[C@H](C)CN([C@@H](C)CO)C(=O)c2cc(NS(=O)(=O)c3ccc(F)cc3)ccc2O1,.,-,.,.,.,.
C[C@H](O)[C@@H]1CN2CCc3c([nH]c4ccc(-c5ccc6c(c5)OCO6)cc34)[C@@H]2C[C@@H]1N(C)C(=O)NC1CCCCC1,-,90,.,-,-,-
O=C(Nc1ccccc1N1CCOCC1)c1cc(-c2ccco2)nc2ccccc12,-,.,-,-,60,-
COc1ccc(S(=O)(=O)Nc2ccc3c(c2)C(=O)N([C@H](C)CO)C[C@@H](C)[C@@H](CN(C)S(=O)(=O)c2cn(C)cn2)OCCCC[C@H](C)O3)cc1,.,-,.,.,.,.
C[C@H](CO)N1C[C@H](C)[C@H](CN(C)Cc2ccc(Cl)c(Cl)c2)Oc2ccc(NC(=O)CCCCCC(=O)Nc3ccccc3N)cc2CC1=O,.,68,.,.,.,.
C[C@H](CO)N1C[C@H](C)[C@@H](CN(C)Cc2ccc(-c3ccccc3)cc2)Oc2c(cccc2N(C)C)C1=O,.,-,.,.,.,.
CC1(C)Cc2c(c(N3CCOCC3)nc3snc(N)c23)CO1,-,-,-,-,65,-
O=C(CCCN1C(=O)/C(=C\c2cccc(Br)c2)SC1=S)Nc1cccnc1,-,106,-,61,96,-
COc1cc(/C=C/C(=O)N2CCN(C(=O)/C=C/c3cc(OC)c(OC)c(OC)c3)CC2)cc(OC)c1OC,-,.,-,-,-,-
O=C(OCn1ncc(Br)c(Br)c1=O)c1ccc(F)cc1,98.0,.,85.2,92.6,108.9,?
COc1ccc(CN(C)C[C@@H]2Oc3c(NC(=O)NC(C)C)cccc3C(=O)N([C@@H](C)CO)C[C@@H]2C)cc1,.,-,.,.,.,.
c1ccc(CCCCN2C(Nc3ccccc3)=NC[C@@H]2Cc2ccccc2)cc1,-,-,-,-,-,-
O=C(Cc1ccncc1)NCC[C@@H]1CC[C@@H](NS(=O)(=O)c2ccccc2Cl)[C@H](CO)O1,.,-,.,.,.,.
COc1cccc(S(=O)(=O)N2CC[C@@H]3[C@@H](CO)Nc4ccc(Br)cc4[C@@H]32)c1,.,-,.,.,.,.
Cc1c(C#N)c(NC(=O)CCl)n(Cc2cccs2)c1C,97,-,77,-,-,-
CC(C)NC(=O)N(C)C[C@@H]1OCCCC[C@@H](C)Oc2ccc(NC(=O)Nc3ccc(C(F)(F)F)cc3)cc2C(=O)N([C@@H](C)CO)C[C@H]1C,.,-,.,.,.,.
C[C@@H]1CN([C@@H](C)CO)C(=O)Cc2cc(NC(=O)c3ccncc3)ccc2O[C@@H]1CN(C)Cc1ccc(-c2ccccc2)cc1,.,102.0,.,.,.,.
C=CC(=O)N1C/C(=C/c2ccc(Cl)cc2)C(=O)/C(=C\c2ccc(Cl)cc2)C1,97.3,110.2,98.3,83.5,103.4,86.3
N=c1n(CCN2CCOCC2)c2ccccc2n1CC(=O)c1ccc(Cl)c(Cl)c1,-,-,-,-,-,-
CC(C)C[C@H]1CNC(=S)N1CC1CCCN1C[C@H](CC(C)C)N1C[C@H](Cc2ccc(O)cc2)N(CC2CCCCC2)C1=S (stereo not given in full),-,-,-,-,78,-
Cc1c(C)c2cc(Cl)c(OCC(=O)Nc3ccccn3)cc2oc1=O,-,-,.,-,-,-
c1ccc(/N=C2\N=C(Nc3ccccn3)c3ccccc32)nc1,-,79,-,-,64,-
O=C(CSc1nc2ncc(Br)cc2[nH]1)Nc1ccccc1-c1ccccc1,-,-,-,-,53,-
Cc1cccc(C)c1NC(=O)c1cc(S(=O)(=O)N2CCc3ccccc32)cn1C,-,-,-,-,-,-
CCOC(=O)N1CCN(C(=O)c2ccc(Cn3c(=S)[nH]c4ccc(Br)cc4c3=O)cc2)CC1,?,-,71.1,-,-,50.8
CC(=O)N/C(=C\c1ccccc1)C(=O)OCC(=O)c1ccccc1,-,-,-,-,-,-
